A number with no mark means an inactive call. A call without a number means that no potency is given here. For some assays here: Potency and affinity values are given separately. Active and inactive are the calls of the source. Unless noted, no rule for the calls is given here.
Tests used:
[1] = antimalarial activity against Dd2 strain (AID 2302;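 active = growth inhibition above 50% at the single 2 µM test dose, taken to imply half-maximal potency below 2 µM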); details: P. falciparum Dd2 in RBCs, LDH growth readout, 72 h; at 2 µM; stronger effect = higher value
[2] = human hepatoma cell viability loss – ATP luminescence, cytotoxicity control for P. falciparum antimalarial project, primary screen (AID 2303;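 active = inhibition above 50%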); details: HepG2 viability, 24-48 h, at 10 µM, stronger effect = higher value
[3] = target: L-lactate dehydrogenase (Plasmodium falciparum (isolate CDC / Honduras)) (UniProt Q27743); test: PfLDH activity inhibition – cell lysate, 3D7 strain, counter-screen for P. falciparum growth inhibition project (AID 2304); details: P. falciparum 3D7 crude extract, LDH APAD/NBT absorbance; at 2 µM; stronger effect = higher value
[4] = inhibition of 3D7 malaria parasite growth – strain 3D7 (AID 2306); details: P. falciparum 3D7 erythrocytic growth, LDH absorbance, 72 h; at 2 µM; stronger effect = higher value
[5] = target: Calcium-dependent protein kinase 1 (Plasmodium falciparum (isolate 3D7)) (UniProt P62344); test: PfCDPK1 kinase inhibitors, biochemical, TCAMS library (AID 1159585; cut-off not given, nearly all actives have IC50 up to about 0.98 µM;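 also: inhibitors leave more ATP so luminescence rises with inhibition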); details: recombinant PfCDPK1, Kinase-Glo ATP depletion luminescence
[6] = target: Plasmodium falciparum protein kinase 6 (PK6, PF3D7_1337100) (UniProt Q8IDW1); test: PfPK6 kinase inhibitors, biochemical, TCAMS library (AID 1159586); details: recombinant PfPK6, Kinase-Glo ATP depletion luminescence
[7] = target: Protein kinase 7 (PK7), Plasmodium falciparum 3D7 (PF3D7_0213400) (UniProt Q7YTF7); test: inhibition of Plasmodium PK7 catalytic activity – biochemical, TCAMS antimalarial set, Kinase-Glo luminescence (AID 1159587); details: recombinant PfPK7, Kinase-Glo ATP depletion luminescence
[8] = target: Calcium-dependent protein kinase 4 (Plasmodium falciparum (isolate 3D7)) (UniProt Q8IBS5); test: PfCDPK4 kinase inhibitors, biochemical, TCAMS library (AID 1159588; cut-off not given, nearly all actives have IC50 up to about 0.91 µM); details: recombinant PfCDPK4, Kinase-Glo ATP depletion luminescence
Sequence of Calcium-dependent protein kinase 4 (Plasmodium falciparum (isolate 3D7)) (Q8IBS5 whole entry, looked up): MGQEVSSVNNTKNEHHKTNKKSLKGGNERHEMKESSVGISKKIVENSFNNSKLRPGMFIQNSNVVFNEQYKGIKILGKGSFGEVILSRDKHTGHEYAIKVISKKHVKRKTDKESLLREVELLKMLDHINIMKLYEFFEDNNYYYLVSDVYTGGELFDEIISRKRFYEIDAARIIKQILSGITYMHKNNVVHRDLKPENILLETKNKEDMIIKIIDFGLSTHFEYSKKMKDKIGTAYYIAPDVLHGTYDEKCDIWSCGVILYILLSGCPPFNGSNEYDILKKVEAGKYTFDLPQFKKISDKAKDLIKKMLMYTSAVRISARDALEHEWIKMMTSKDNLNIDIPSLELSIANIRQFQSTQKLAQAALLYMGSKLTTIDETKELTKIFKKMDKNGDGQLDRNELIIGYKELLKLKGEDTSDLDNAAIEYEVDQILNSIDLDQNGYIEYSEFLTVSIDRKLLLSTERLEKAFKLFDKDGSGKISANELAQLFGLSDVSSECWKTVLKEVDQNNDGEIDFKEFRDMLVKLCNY

Sequence of Protein kinase 7 (PK7), Plasmodium falciparum 3D7 (PF3D7_0213400) (Q7YTF7 1-343): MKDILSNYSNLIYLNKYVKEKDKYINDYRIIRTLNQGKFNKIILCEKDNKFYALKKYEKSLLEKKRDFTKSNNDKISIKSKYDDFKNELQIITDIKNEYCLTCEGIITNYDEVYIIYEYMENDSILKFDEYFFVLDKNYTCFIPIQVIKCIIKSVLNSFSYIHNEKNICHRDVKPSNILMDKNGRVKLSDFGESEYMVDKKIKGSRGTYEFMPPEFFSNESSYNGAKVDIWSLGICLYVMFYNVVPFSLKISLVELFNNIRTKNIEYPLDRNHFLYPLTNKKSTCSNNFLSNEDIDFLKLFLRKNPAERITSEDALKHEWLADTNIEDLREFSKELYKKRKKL
Sequence of Calcium-dependent protein kinase 1 (Plasmodium falciparum (isolate 3D7)) (P62344 whole entry, looked up): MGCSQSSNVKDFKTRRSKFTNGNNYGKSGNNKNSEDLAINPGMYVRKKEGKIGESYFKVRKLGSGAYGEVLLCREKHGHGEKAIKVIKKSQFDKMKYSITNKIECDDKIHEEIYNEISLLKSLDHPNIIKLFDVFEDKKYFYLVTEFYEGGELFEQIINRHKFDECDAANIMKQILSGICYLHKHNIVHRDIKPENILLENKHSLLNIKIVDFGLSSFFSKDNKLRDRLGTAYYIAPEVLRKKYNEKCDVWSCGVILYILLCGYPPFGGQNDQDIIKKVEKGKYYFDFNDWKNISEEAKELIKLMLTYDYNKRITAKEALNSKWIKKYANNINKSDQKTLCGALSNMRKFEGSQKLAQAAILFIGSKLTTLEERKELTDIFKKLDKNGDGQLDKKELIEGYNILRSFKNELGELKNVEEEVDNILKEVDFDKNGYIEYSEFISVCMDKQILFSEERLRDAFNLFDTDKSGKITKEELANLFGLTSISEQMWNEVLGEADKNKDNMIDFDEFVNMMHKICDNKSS
Sequence of Plasmodium falciparum protein kinase 6 (PK6, PF3D7_1337100) (Q8IDW1 1-305): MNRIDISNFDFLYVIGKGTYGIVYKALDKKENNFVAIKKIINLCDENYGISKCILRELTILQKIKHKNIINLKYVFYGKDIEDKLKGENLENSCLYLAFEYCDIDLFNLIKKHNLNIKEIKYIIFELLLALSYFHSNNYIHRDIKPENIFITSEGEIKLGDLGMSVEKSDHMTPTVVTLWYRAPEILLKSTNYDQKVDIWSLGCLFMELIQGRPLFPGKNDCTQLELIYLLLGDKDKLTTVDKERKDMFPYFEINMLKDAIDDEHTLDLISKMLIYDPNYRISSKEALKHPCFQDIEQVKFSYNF
Sequence of L-lactate dehydrogenase (Plasmodium falciparum (isolate CDC / Honduras)) (Q27743 whole entry, looked up): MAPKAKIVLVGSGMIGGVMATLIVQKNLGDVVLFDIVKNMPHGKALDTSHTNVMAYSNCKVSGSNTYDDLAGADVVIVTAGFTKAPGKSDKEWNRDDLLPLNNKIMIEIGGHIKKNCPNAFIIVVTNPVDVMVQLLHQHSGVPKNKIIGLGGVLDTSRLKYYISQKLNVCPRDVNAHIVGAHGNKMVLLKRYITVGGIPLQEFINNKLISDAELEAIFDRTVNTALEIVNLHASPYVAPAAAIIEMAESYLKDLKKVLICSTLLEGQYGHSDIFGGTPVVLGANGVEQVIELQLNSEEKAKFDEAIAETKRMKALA

Compound	growth inhibition [1]	inhibition [2]	inhibition [3] [%]	growth inhibition [4]	outcome [5]	outcome [6]	outcome [7]	outcome [8]
Clc1ccc(-c2cnc3ccc(NCc4ccncc4)nn23)cc1	98% (active)	25%	2	98% (active)	inactive	inactive	inactive	inactive
CCC(N)(C#Cc1ccc(-c2c(C)[nH]c(C)c(Br)c2=O)cc1)CC	96% (active)	0%	-1	97% (active)	inactive	inactive	inactive	inactive
COc1cccc(CN2CCN(C(c3ccccc3)c3ccccc3)CC2)c1O	98% (active)	6%	2	99% (active)	inactive	inactive	inactive	inactive
CC(=O)Nc1cccc(C(=O)Nc2ccc(-c3cccc(-c4nc5ccc(C(F)(F)F)cc5[nH]4)c3)cc2)c1	85% (active)	81% (active)	2	101% (active)	inactive	inactive	inactive	inactive
COc1ccccc1C1CCN(C2CCC(NC(=O)/C=C/c3cccc(Cl)c3)CC2)CC1 (stereo not given)	20%	54% (active)	3	92% (active)	inactive	inactive	inactive	inactive
CCOC(=O)NC1=NC(C)(C)N(OCCCOc2ccc(C)cc2C)C(NC(=O)OCC)=N1	98% (active)	63% (active)	7	95% (active)	inactive	inactive	inactive	inactive
O=C(Nc1ccccc1N1CCOCC1)c1ncoc1-c1ccccc1C(F)(F)F	60% (active)	-2%	7	89% (active)	inactive	inactive	inactive	inactive
Cc1ccc(Oc2ccc(CNc3nc(Nc4cccc(F)c4)nc(Nc4cccc(F)c4)n3)cc2)cc1	-2%	-5%	-2	86% (active)	inactive	inactive	inactive	inactive
CC(C)N1CCC(NC(=O)N2CCCN(c3ncnc4cc(-c5ccc(Cl)cc5)sc34)CC2)CC1	7%	6%	7	81% (active)	inactive	inactive	inactive	inactive
Cn1nccc1C(=O)NCCNCc1cccc(-c2ccc(-c3nc4ccc(C(F)(F)F)cc4[nH]3)s2)c1	99% (active)	36%	-6	100% (active)	inactive	inactive	inactive	inactive
Cn1c(=O)n(C)c2cc(CNCCNc3ccnc4cc(Cl)ccc34)ccc21	96% (active)	17%	-1	101% (active)	inactive	inactive	inactive	inactive
Cn1cc(CN2CCC(OC(c3ccccc3)c3ccc(Cl)cc3)CC2)cn1 (stereo not given)	61% (active)	39%	5	94% (active)	inactive	inactive	inactive	inactive
O=C(N[C@@H](Cc1ccccc1)C(=O)NC1CCCc2ccccc21)c1ccc(O)c(-c2ccc(Cl)c(Cl)c2)c1 (stereo not given in full)	99% (active)	-3%	-8	97% (active)	inactive	inactive	inactive	inactive
CCCCCN1C(=O)C(c2ccccc2)(c2ccccc2)N=C1N	68% (active)	18%	-1	97% (active)	inactive	inactive	inactive	inactive
N#Cc1cccc([C@H](O)[C@@H]2CN(CCC3CCCCC3)CC[C@@]2(O)c2ccccc2)c1	100% (active)	-5%	3	98% (active)	inactive	inactive	inactive	inactive
Cc1ccc(C(=O)Nc2ccc(Cl)c(N3CCN(CCc4ccccc4)CC3)c2)cc1	14%	17%	-7	90% (active)	inactive	inactive	inactive	inactive
Cc1ccc2c(c1[N+](=O)[O-])N=NCC2Oc1ccccc1 (stereo not given)	19%	16%	-4	91% (active)	inactive	inactive	inactive	inactive
N#Cc1ccc(-c2ccc(OCC(O)CN3CCCN(C(=O)C(c4ccc5c(c4)OCO5)N4CCN(C/C=C/c5ccccc5)CC4)CC3)cc2)cc1 (stereo not given)	77% (active)	25%	3	99% (active)	inactive	inactive	inactive	inactive
OCCN1CCN(Cc2cccc(-c3cccc(-c4nc5ccc(F)cc5[nH]4)c3)c2)CC1	99% (active)	41%	-2	102% (active)	inactive	inactive	inactive	inactive
CCc1cn(CCOC)c2ccc(C(=O)N[C@@H](Cc3ccccc3)[C@H](O)CNC(C)(C)CCCC(C)C)cc12	98% (active)	35%	1	98% (active)	inactive	inactive	inactive	inactive

Compound	growth inhibition [1]	inhibition [2]	inhibition [3] [%]	growth inhibition [4]	outcome [5]	outcome [6]	outcome [7]	outcome [8]
CC(C)(C)NS(=O)(=O)c1cc(C(=O)N2CCC(CCN3CCC(O)(c4cccc(C(F)(F)F)c4)CC3)(c3cccc(F)c3)CC2)c(Cl)cc1F	55% (active)	15%	-6	88% (active)	inactive	inactive	inactive	inactive
COc1ccc(NC(=O)N2CCCN(CCCCCNC(=O)/C=C/c3ccc(Cl)cc3)CC2)cc1Cl	1%	15%	1	97% (active)	inactive	inactive	inactive	inactive
O=C(Nc1ccc(F)c(F)c1)c1ccc(CN2CCCN(Cc3cccc(F)c3)CC2)cc1	12%	51% (active)	-6	83% (active)	inactive	inactive	inactive	inactive
O=C(/C=C/c1ccc(Cl)c(Cl)c1)NCCCCCN1CCC(n2c(=O)[nH]c3ccccc32)CC1	-1%	38%	2	97% (active)	inactive	inactive	inactive	inactive
CN1CCN(CC2(Nc3nccc(NCc4ccc(Cl)cc4Cl)n3)CCCCC2)CC1	58% (active)	98% (active)	0	98% (active)	inactive	inactive	inactive	inactive
CNCCNc1nccc(N2CCc3ncnc(Nc4ccc(OCc5cccc(F)c5)c(Cl)c4)c3C2)n1	98% (active)	30%	-4	100% (active)	inactive	inactive	inactive	inactive
COc1cccc(O)c1CN1CCC2(CCCN(Cc3ccc(F)cc3)C2)C1 (stereo not given)	72% (active)	21%	1	98% (active)	inactive	inactive	inactive	inactive
Brc1ccc(Nc2ccnc3cc(-c4nccs4)ccc23)cc1Oc1ccnc2cc(-c3nccs3)ccc12	83% (active)	15%	-4	91% (active)	inactive	inactive	inactive	inactive
CN1CCN(CCCN(Cc2cccc(-c3ccc(CNCc4ccc5c(c4)OCO5)cc3)c2)C(=O)CCC2CCCC2)CC1	84% (active)	91% (active)	-6	98% (active)	inactive	inactive	inactive	inactive
CC(=O)c1c(CC(=O)O)c2ccccc2n1O	-1%	16%	-3	98% (active)	inactive	inactive	inactive	inactive
COc1cc2c(cc1OCCN1CCC(N3CCCCC3)CC1)N(C(=O)/C=C/c1ccccc1Cl)CC2	41%	36%	-1	102% (active)	inactive	inactive	inactive	inactive
COc1ccc(CN2CCC(CNCc3cccc(-c4ccccc4)c3)CC2)cc1	92% (active)	96% (active)	2	100% (active)	inactive	inactive	inactive	inactive
CN(C)CCn1c(N)c(-c2nc3ccccc3s2)c2nc(C#N)c(C#N)nc21	40%	4%	-7	94% (active)	inactive	inactive	inactive	inactive
CCOC(=O)c1ccc(NC(=O)N(Cc2ccc(-c3ccc(CN4CCNCC4)cc3)cc2)C2CCN(Cc3ccccc3)CC2)cc1	93% (active)	14%	3	102% (active)	inactive	inactive	inactive	inactive
CC(C)N1CCC(N(Cc2ccc(-c3ccc(Cl)cc3)cc2)C(=O)Cn2c(CCc3cccc(F)c3F)cc(=O)c3ccccc32)CC1	73% (active)	62% (active)	4	96% (active)	inactive	inactive	inactive	inactive
Cc1[nH]c2ccccc2c(=O)c1[N+](=O)[O-]	-2%	5%	-5	88% (active)	inactive	inactive	inactive	inactive
Fc1ccc(COc2ccc(Nc3ncnc4ccc(I)cc34)cc2Cl)cc1	30%	28%	-5	86% (active)	inactive	inactive	inactive	inactive
N#Cc1ccc(NC(=O)NC2CCN(CCCCCNC(=O)/C=C/c3ccc(Cl)c(Cl)c3)CC2)cc1	4%	15%	0	98% (active)	inactive	inactive	inactive	inactive
COc1ccc(CNC2CCN(C)CC2)cc1-c1ccc(S(=O)(=O)NCCc2ccccn2)c(F)c1	55% (active)	3%	1	101% (active)	inactive	inactive	inactive	inactive
COc1ccc(-c2cccc(NC(=O)c3ccc(C#N)cc3)c2)cc1CN(C)CCN(C)C	18%	14%	3	90% (active)	inactive	inactive	inactive	inactive
